PubChem BioAssay AID1671448 (Corson Lab, School of Medicine, Indiana University, 2021)
The campaign covered roughly 20,000 compounds. About 660 (3.3%) were called active.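 Rule for the calls: active = enzyme reaction rate more than 3 SD below the solvent-only control wells on the same plate; inactive = the rest.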 The full list was thinned out, with actives kept by preference.

target: Ferrochelatase, mitochondrial (Homo sapiens) (UniProt P22830); assay: inhibitors of human ferrochelatase, primary screen, biochemical, purified FECH, Ni-mesoporphyrin absorbance (AID 1671448); conditions: Ni-mesoporphyrin absorbance 550 nm, screened at 10 µM (by protocol)
Sequence (P22830 whole entry, looked up): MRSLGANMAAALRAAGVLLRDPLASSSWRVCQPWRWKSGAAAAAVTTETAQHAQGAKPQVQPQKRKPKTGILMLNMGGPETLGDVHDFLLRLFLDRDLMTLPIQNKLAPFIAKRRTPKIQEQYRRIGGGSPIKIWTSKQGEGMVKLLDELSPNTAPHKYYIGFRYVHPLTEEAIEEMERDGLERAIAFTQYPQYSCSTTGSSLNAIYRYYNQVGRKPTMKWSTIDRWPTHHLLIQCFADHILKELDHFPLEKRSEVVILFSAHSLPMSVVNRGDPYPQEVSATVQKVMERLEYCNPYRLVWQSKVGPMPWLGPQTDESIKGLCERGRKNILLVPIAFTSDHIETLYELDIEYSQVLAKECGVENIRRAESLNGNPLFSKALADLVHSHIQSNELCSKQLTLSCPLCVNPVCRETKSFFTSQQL

| Structure (SMILES) | outcome |
| --- | --- |
| Cc1ccccc1C(C(=O)N1CCCOCC1)N(C)C (configuration not stated) | inactive |
| Cc1ccc(-c2ccnc(NCc3cnn4ccccc34)n2)c(C)n1 | inactive |
| Cc1ccc(-c2cc(Nc3ccc(C(N)=O)cc3)nc(C)n2)cc1 | inactive |
| Cn1c(=O)n(CC(=O)N2CCOCC2)c(=O)c2cnc(-c3ccccc3)nc21 | active |
| Fc1ccc(-c2cc(CNc3nccc(C4CCCC4)n3)no2)cc1 | inactive |
| Cc1nnnn1CCCN1CCC(Cc2cccc(C(=O)O)c2)CC1 | inactive |
| Cn1c(=O)n(Cc2ccc(F)cc2Cl)c(=O)c2cnc(-c3cccnc3)nc21 | inactive |
| COc1ccccc1-c1nc(Cn2c(=O)c3cnc(-c4ccc(Cl)cc4)nc3n(C)c2=O)c(C)o1 | inactive |
| CCOC(=O)Cn1c(=O)n(-c2ccc(F)cc2)c2nc(-c3cccs3)nc(C(N)=O)c21 | inactive |
| COc1ccccc1NCc1nc2nc(C(C)C)cc(=O)n2[nH]1 | active |
| CCCNC(=O)NCC1CCCN(Cc2ccco2)C1 (configuration not stated) | inactive |
| CCCC(=O)NC1CC(=O)N(c2ccc(OCC)cc2)C1 (configuration not stated) | inactive |
| CC(C(=O)NCCc1ccc(S(N)(=O)=O)cc1)N1C(=O)CC(C)(C)Sc2ccccc21 (configuration not stated) | inactive |
| CCCc1c(C)nc2ncnn2c1Sc1ccc(NS(=O)(=O)c2cc(C)cc(C)c2C)cc1 | inactive |
| O=C(c1ccncc1)N1CC[C@@H](c2ccc3ccccc3c2)[C@H](O)C1 | inactive |
| CCC(C)N(Cc1ccsc1)C(=O)c1cn2c(n1)CNCC2 (configuration not stated) | inactive |
| CCN(CC)c1nc(Nc2ccc(C)cc2)c2cnn(-c3ccccc3)c2n1 | inactive |
| CCc1cc(Sc2ccccc2NC(=O)c2ccc(Br)cc2)n2nc(C)nc2n1 | inactive |
| COCc1nc2cccnc2n1C1CCN(S(=O)(=O)c2ccc(C)c(C)c2)CC1 | inactive |
| CCCOc1cccc(-c2c(Nc3ccccc3)oc3c2c(=O)n(C)c(=O)n3C)c1 | inactive |
| Cc1ccc(CSc2ncc(Cl)c(C(=O)Nc3ccc(S(N)(=O)=O)cc3)n2)cc1 | inactive |
| CCC1=C(c2ccc(OC)cc2)S(=O)(=O)N(CC(=O)NCc2ccc(OC(C)C)cc2)C1=O | inactive |
| O=C1CC(c2cccnc2)c2cnn(CC3CC3)c2N1 (configuration not stated) | inactive |

| Structure (SMILES) | outcome |
| --- | --- |
| CCc1cc(Sc2ccc(NC(=O)Cc3cccs3)cc2)n2ncnc2n1 | inactive |
| Cc1cccc(-c2ncc(CNCCNC(=O)c3ccccc3Cl)cn2)c1 | inactive |
| Cc1ccccc1CN1CCN(CC(=O)Nc2cccc(Cl)c2C)S1(=O)=O | active |
| COc1cccc(CN2CC(=O)N(Cc3cccc(C(F)(F)F)c3)c3ccccc3S2(=O)=O)c1 | inactive |
| O=C(NC(Cn1cccn1)c1ccccc1)c1cc2n(n1)CCNC2 (configuration not stated) | inactive |
| Cc1cc(C)c(CN2CCN(Cc3ccccc3Cl)S2(=O)=O)c(C)c1 | inactive |
| CC(C)CN1CCOC(CCNC(=O)c2cncs2)C1 (configuration not stated) | inactive |
| CCC(=O)Nc1ccccc1-c1nnc(SC(CC)C(=O)Nc2ccc(OC)cc2)[nH]c1=O (configuration not stated) | inactive |
| Cc1cc(NC(=O)c2ccc(C(C)(C)C)cc2)n(-c2ncnc3c2cnn3-c2ccc(Cl)cc2)n1 | inactive |
| Cc1cc(F)cc(-c2c(-c3ccccc3)ncn2CCN2CCC(O)CC2)c1 | active |
| OCc1csc(N2CCC(CO)(Cc3ccccc3Cl)CC2)n1 | inactive |
| Cc1ccc(C(=O)Nc2nc3n(n2)C(c2ccccc2)C=C(c2ccc(Cl)cc2)N3)cc1 (configuration not stated) | inactive |
| O=C(Nc1nc2n(n1)C(c1ccccc1Cl)C=C(c1ccccc1)N2)c1ccccc1F (configuration not stated) | active |
| CCCSc1ncc(CN2CCC3(CCC(=O)N(C)CC3)CC2)cn1 | inactive |
| Cc1ccccc1S(=O)(=O)N1CCN(Cc2nc3cccnc3n2-c2ccccc2)CC1 | inactive |
| Nc1ccc(S(=O)(=O)Nc2cccc(Cl)c2)cc1S(N)(=O)=O | active |
| CCCc1c(C)nc2ncnn2c1Sc1ccccc1NC(=O)c1cccs1 | inactive |
| Cc1ccc(C2=CC(c3ccc(F)cc3)n3nc(NC(=O)c4cccs4)nc3N2)cc1 (configuration not stated) | inactive |
| CCC1=C(c2ccc(OC)cc2)S(=O)(=O)N(CC(=O)Nc2cccc(Cl)c2)C1=O | inactive |
| CCCc1cc(=O)n2[nH]c(CNc3ccc(C)cc3C)nc2n1 | inactive |
| O=C(CSc1nc(-c2ccco2)nc2cc(=O)[nH]n12)NCCCc1ccccc1 | inactive |
| Nc1nc2c(c(-c3cccnc3)n1)CN(C(=O)c1cc(F)c(F)c(F)c1)C2 | inactive |
| c1ccc(-c2ccc(-c3nccn3CCN3CCOCC3)s2)cc1 | inactive |

| Structure (SMILES) | outcome |
| --- | --- |
| Cc1ccsc1CN(C)C(=O)c1ccc(-c2ncn[nH]2)cc1 | inactive |
| Cc1ccc2c(CC(=O)NCc3csc(C)n3)cc(=O)oc2c1 | inactive |
| CCc1cc(Sc2ccccc2NC(=O)c2cccc(Cl)c2)n2nc(C)nc2n1 | active |
| Cc1ccnc(C(NC(=O)c2ccccc2-n2cncn2)C2CC2)c1 (configuration not stated) | inactive |
| Cc1nc2nc(-c3ccccc3)nn2c(Sc2ccccc2NC(=O)c2ccc(Cl)cc2)c1C | inactive |
| Cc1nn(C)cc1-c1c(-c2ccccc2)ncn1CCNC(=O)c1ccncc1 | inactive |
| Cc1cc2nc(COc3ccc(Cl)cc3NC(=O)COc3ccccc3C)cc(=O)n2o1 | inactive |
| CCCCN(C)c1nc(Nc2ccc(OC)cc2)c2cnn(-c3ccccc3)c2n1 | active |
| CCOc1ccc(S(=O)(=O)NCCn2c(-c3ccccc3)nc3cccnc32)cc1 | inactive |
| CCOc1ccc(C(=O)N2CCN(S(=O)(=O)c3cc4c5c(c3)CCN5C(=O)CC4)CC2)cc1 | inactive |
| CC(C)CNc1nc(Nc2ccc(Cl)cc2)c2cnn(-c3ccccc3)c2n1 | inactive |
| Cc1cc(C)n2nc(CN(C(=O)c3ccco3)c3ccc(Cl)cc3)nc2n1 | inactive |
| COCCN1CCCC(O)(CN2CCN(c3nc4ccccc4o3)CC2)C1=O (configuration not stated) | inactive |
| COc1ccc(N2CCCS2(=O)=O)cc1NC(=O)COc1ccc(C)cc1 | inactive |
| O=C1CN(Cc2c(F)cccc2Cl)S(=O)(=O)c2ccccc2N1Cc1ccccc1 | inactive |
| COc1ccccc1-c1cc2n(C)c(C)c(CCC(=O)Nc3ccccc3F)c(=O)n2n1 | inactive |
| O=C(CCn1nnc2ccccc21)N1CCCC(c2ccn[nH]2)C1 (configuration not stated) | inactive |
| O=C(Nc1nc2n(n1)C(c1ccc(F)cc1)C=C(c1ccc(Cl)cc1)N2)c1cccnc1 (configuration not stated) | inactive |
| O=C1NC(c2cccnc2)(C2CCNCC2)C(=O)N1Cc1ccccc1F (configuration not stated) | inactive |
| O=C(O)[C@H]1C[C@@H](O)CCN1C(=O)C1(c2ccc(Cl)cc2)CC1 | inactive |
| CCOc1c(N2CCc3ccccc3C2)c(=O)c1=O | inactive |
